± gives the standard deviation of the averaged measurements.
System: AEK1 (Tb927.3.2440)
Assay: percent reduction in TR-FRET probe signal relative to DMSO control; higher = stronger displacement of ATP-site probe (binding)
Conditions: 1 µM; incubation time 1 h

With `Cc1nc(Nc2cnn(C3CCNCC3)c2)nc2c1N(C)C(=O)c1cc3ccccc3cc1N2C` as the molecule, how does the “percent reduction in TR-FRET probe signal” value (shortened to “percent reduction”) read?
The value was -10.5 ± 7.1%.

With `COc1cc2ncnc(Oc3cccc(NC(=O)Nc4cc(C(C)(C)C(F)(F)F)on4)c3)c2cc1OC` as the molecule, how does the “percent reduction” value read?
The value was 1.1 ± 13%.

With `O=C(c1ccc(F)c(F)c1Nc1ccc(I)cc1F)N1CC(O)([C@@H]2CCCCN2)C1` [Cobimetinib (GDC-0973, RG7420)] as the molecule, how does the “percent reduction” value read?
Its value is 2.36 ± 13%.

Which “percent reduction” value does the source give for `Cl.Cl.NC1(c2ccc(-c3nc4ccn5c(=O)[nH]nc5c4cc3-c3ccccc3)cc2)CCC1` here?
Its value is -1.31 ± 6.8%.

How did the “percent reduction” value turn out when `Cc1cc(Nc2cc(N3CCN(C)CC3)nc(/C=C/c3ccccc3)n2)n[nH]1` was run?
Its value is 20.9 ± 12%.

`COC(=O)Nc1ccc(-c2nc(N3CCOCC3)c3cnn(C4CCN(C(=O)OC)CC4)c3n2)cc1` was tested. Which “percent reduction” value did it give?
Its value is -6.41 ± 11%.

— the supplement of paper PMC10720658
